Measured values: PMC7826789 (International Journal of Molecular Sciences, 2021)

tested on: MAP2K5

Row | SMILES | Kinases covered
1 | Cc1ccc(C(=O)Nc2ccc(Nc3ccnc4cc(-c5ccccn5)ccc34)cc2O)cc1 [GW440146] | MAP2K5
2 | COc1cc2ncn(-c3cc(OCC4CCCO4)c(C(N)=O)s3)c2cc1OC (stereo not shown) [GSK204607] | MAP2K5
3 | COc1cc(Nc2nccc(N3CCC(NC(=O)Nc4cc(C)ccc4C)C3)n2)cc(OC)c1OC (stereo not shown) [GSK1379762] | MAP2K5
4 | COc1cc2nccc(Nc3ccc(OCc4ccc(NC(C)=O)cc4)cc3)c2cc1OC [GW440135] | MAP2K5

tested on: MAPK10

Row | SMILES | Kinases covered
5 | O=C(O)/C=C/C(=O)O.OCCCNc1nccc(-c2c(-c3ccc(F)cc3)nn3cc(C(F)(F)F)ccc23)n1 [GW569293E] | MAPK10
6 | CCC(=O)c1c(-c2ccccc2)c2cc(Cl)ccc2c(=O)n1Cc1cc(S(C)(=O)=O)n(CC(N)=O)n1 [TPKI-105] | MAPK10
7 | CCc1nc(-c2cccc(C)c2)c(-c2ccncc2)s1 [TPKI-106] | MAPK10
8 | Fc1ccc(-c2nn3ccccc3c2-c2ccncc2)cc1 [GW434756X] | MAPK10
9 | COC(=O)c1c(-c2ccccc2)c2cc(Br)ccc2c(=O)n1Cc1ccc(S(C)(=O)=O)cc1 [TPKI-100] | MAPK10
10 | Nc1nccc(-c2c(-c3ccc(F)cc3)ncn2C2CCN(Cc3ccccc3)CC2)n1 [SB-219980] | MAPK10
